± gives the standard deviation of the averaged measurements. Whole data set: some 33,000 sequences, median “E-score (dimensionless, -0.5 to 0.5)” near -0.046, cut for the highest 2% near 0.36. What follows is part of a selection rich in the highest values, with near analogues and random picks from the rest.
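Also: protein at 200 nM in PBS on universal double-stranded arrays.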

For this assay, the system named is T1, SpTbr T-box DNA-binding domain (GST fusion).
T1 sequence: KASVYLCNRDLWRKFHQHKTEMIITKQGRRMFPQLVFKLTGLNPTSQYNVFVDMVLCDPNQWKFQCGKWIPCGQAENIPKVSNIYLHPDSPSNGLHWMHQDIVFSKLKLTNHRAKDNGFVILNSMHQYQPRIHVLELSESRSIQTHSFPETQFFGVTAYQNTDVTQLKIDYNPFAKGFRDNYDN
Kind of assay: PBM E-score of 8-mer (E-score (dimensionless, -0.5 to 0.5)); Tbr is Tbrain of the sea star Patiria miniata (Pm) or the sea urchin Strongylocentrotus purpuratus (Sp); higher = stronger binding preference. The following applies: the construct has about 5 more residues each side. The method, then:
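Universal protein-binding microarray (Agilent AMADID 016060, 60-bp probes with a 35-bp variable region) incubated with 200 nM GST-fused Strongylocentrotus purpuratus Tbr T-box DNA-binding domain (residues 362-554) in PBS pH 7.5. Scored for every ungapped 8-mer (given with its reverse complement) as E-score (range -0.5 to 0.5; >0.45 counts as bound) and Z-score of median probe intensity. Two replicate arrays (datasets 1 and 2).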
On to ACACTTGA, for which the “PBM E-score of 8-mer” value was 0.347 ± 0.0096.

In the case of ACGTGCGA, the “PBM E-score of 8-mer” value amounted to 0.4353 ± 0.0022.

Consider ACTTCAAT, for which the “PBM E-score of 8-mer” value amounted to -0.0527 ± 0.032.

Regarding GCTACTAC, the “PBM E-score of 8-mer” value was 0.013 ± 0.035.

ATCTCACC: the “PBM E-score of 8-mer” value amounted to 0.422 ± 0.0058.

With CGAGGGCC, the “PBM E-score of 8-mer” value is -0.127 ± 0.057.

For GGATGGAC, the “PBM E-score of 8-mer” value came out at -0.203 ± 0.0084.

For GTTGACGA, the “PBM E-score of 8-mer” value was determined as 0.279 ± 0.0033.

As for GGAATGCC, the “PBM E-score of 8-mer” value is -0.187 ± 0.06.

For the sequence ATTCGCGG, the “PBM E-score of 8-mer” value came out at 0.275 ± 0.026.

In the case of AGAGTGAC, the “PBM E-score of 8-mer” value amounted to 0.145 ± 0.013.

Take TAAAGAAA: the “PBM E-score of 8-mer” value was -0.13 ± 0.11.

In the case of ATTCGCTA, the “PBM E-score of 8-mer” value is 0.208 ± 0.024.

Turning to CTAACACC, the “PBM E-score of 8-mer” value was 0.464 ± 0.005.

Consider ATTCAAGG, for which the “PBM E-score of 8-mer” value is -0.262 ± 0.017.

For the sequence GACACTGA, the “PBM E-score of 8-mer” value was 0.093 ± 0.019.

In the case of CCCACCCA, the “PBM E-score of 8-mer” value worked out at 0.185 ± 0.054.

Consider TGTGAACA, for which the “PBM E-score of 8-mer” value was found to be 0.445 ± 0.0018.

Take GAGGCTCA: the “PBM E-score of 8-mer” value is -0.129 ± 0.025.

Take AGCGTCAA: the “PBM E-score of 8-mer” value was found to be 0.317 ± 0.0075.

TACACGAA: the “PBM E-score of 8-mer” value is -0.0857 ± 0.046.

Regarding GTGTGATA, the “PBM E-score of 8-mer” value is 0.459 ± 0.0047.

CCTGCCTC: the “PBM E-score of 8-mer” value amounted to 0.0708 ± 0.019.

Consider GGCCACAA, for which the “PBM E-score of 8-mer” value was 0.0675 ± 0.11.

As to AACCTTAG, the “PBM E-score of 8-mer” value came out at -0.144 ± 0.086.

As to GCTGCCAA, the “PBM E-score of 8-mer” value is 0.0847 ± 0.029.

On to CGTTAACG, for which the “PBM E-score of 8-mer” value was 0.372 ± 0.0041.

In the case of CACAGACC, the “PBM E-score of 8-mer” value stood at -0.0948 ± 0.053.

With TCCATCGA, the “PBM E-score of 8-mer” value turned out to be -0.0839 ± 0.076.

As to TCGTAGCA, the “PBM E-score of 8-mer” value came out at 0.128 ± 0.038.

As to ACTTCTAC, the “PBM E-score of 8-mer” value was 0.037 ± 0.013.

Take ATAACTCC: the “PBM E-score of 8-mer” value is -0.147 ± 0.029.

As for ACACCCGC, the “PBM E-score of 8-mer” value came out at 0.3794 ± 0.0031.

For GTTTCGCA, the “PBM E-score of 8-mer” value was 0.36 ± 0.02.

As for AGGAGTAT, the “PBM E-score of 8-mer” value is -0.223 ± 0.0026.

Turning to CGGTTAAA, the “PBM E-score of 8-mer” value was -0.129 ± 0.16.

In the case of CCACCTTA, the “PBM E-score of 8-mer” value is 0.213 ± 0.01.

In the case of ACTAAGCC, the “PBM E-score of 8-mer” value amounted to -0.223 ± 0.02.

As for GGTGATAA, the “PBM E-score of 8-mer” value is 0.37553 ± 0.00031.

As for CCACTTCC, the “PBM E-score of 8-mer” value was 0.072 ± 0.0026.

With ATTGTCGA, the “PBM E-score of 8-mer” value was 0.0605 ± 0.042.

TGCTCACA: the “PBM E-score of 8-mer” value came out at 0.3801 ± 0.0011.

Consider ATGATAAC, for which the “PBM E-score of 8-mer” value is 0.092 ± 0.059.

Take CAGCTGCC: the “PBM E-score of 8-mer” value is -0.0128 ± 0.074.

For the sequence GATCGTGA, the “PBM E-score of 8-mer” value turned out to be 0.173 ± 0.054.

For AGTGGCAA, the “PBM E-score of 8-mer” value was 0.305 ± 0.0085.

For AACACATT, the “PBM E-score of 8-mer” value came to 0.383 ± 0.024.

Turning to AAACGTGA, the “PBM E-score of 8-mer” value is 0.156 ± 0.0067.

As to ATTGTGAA, the “PBM E-score of 8-mer” value is 0.317 ± 0.067.

With CGTTGAAG, the “PBM E-score of 8-mer” value is 0.0941 ± 0.031.

For ATCGTCAA, the “PBM E-score of 8-mer” value was determined as 0.158 ± 0.0046.

On to GCAACACA, for which the “PBM E-score of 8-mer” value was 0.267 ± 0.014.

As to CGTTAAAA, the “PBM E-score of 8-mer” value stood at 0.0585 ± 0.1.

With GACCGTCA, the “PBM E-score of 8-mer” value turned out to be 0.0838 ± 0.01.

Take CCACCAGG: the “PBM E-score of 8-mer” value amounted to -0.177 ± 0.03.

For the sequence ACCCCTCT, the “PBM E-score of 8-mer” value worked out at -0.063 ± 0.085.

CCCCTAGG: the “PBM E-score of 8-mer” value stood at -0.0502 ± 0.012.

In the case of ATAGTGTG, the “PBM E-score of 8-mer” value was determined as 0.388 ± 0.026.

Consider ACAGGTTA, for which the “PBM E-score of 8-mer” value is 0.257 ± 0.043.

With CACCTGGC, the “PBM E-score of 8-mer” value amounted to 0.389 ± 0.021.

For CGTCTACA, the “PBM E-score of 8-mer” value turned out to be 0.0944 ± 0.046.

In the case of ATTGCGAA, the “PBM E-score of 8-mer” value is 0.284 ± 0.041.

As to TAGTGACA, the “PBM E-score of 8-mer” value was 0.417 ± 0.011.

Turning to AATCTGAT, the “PBM E-score of 8-mer” value is -0.25 ± 0.015.

Consider GTAGGTGA, for which the “PBM E-score of 8-mer” value is 0.379 ± 0.023.

Regarding CAGAAACC, the “PBM E-score of 8-mer” value came out at -0.106 ± 0.08.

Turning to ATCGTCAT, the “PBM E-score of 8-mer” value was -0.00478 ± 0.05.

Take ACACACAA: the “PBM E-score of 8-mer” value is 0.148 ± 0.02.

GGTCTCAC: the “PBM E-score of 8-mer” value stood at 0.3458 ± 0.0029.

Turning to CATGCCCC, the “PBM E-score of 8-mer” value was -0.219 ± 0.047.

Take CAGTGCGC: the “PBM E-score of 8-mer” value is 0.00847 ± 0.051.

As to CTAAGGAA, the “PBM E-score of 8-mer” value was -0.158 ± 0.034.

Take AACCTTAA: the “PBM E-score of 8-mer” value turned out to be -0.218 ± 0.046.

As to ATGTGTGA, the “PBM E-score of 8-mer” value was found to be 0.4838 ± 0.001.

As to CACAAGGC, the “PBM E-score of 8-mer” value turned out to be -0.114 ± 0.035.

With ACAGAGAC, the “PBM E-score of 8-mer” value is -0.0676 ± 0.02.

Turning to CTCGACAC, the “PBM E-score of 8-mer” value was determined as 0.3634 ± 0.0018.

As for CACTTCAG, the “PBM E-score of 8-mer” value was determined as 0.269 ± 0.049.

As for GCGTGTCA, the “PBM E-score of 8-mer” value is 0.313 ± 0.024.

For the sequence CATCACAG, the “PBM E-score of 8-mer” value is 0.184 ± 0.0071.

On to TAAAGCTA, for which the “PBM E-score of 8-mer” value is -0.171 ± 0.036.

ACACAGAA: the “PBM E-score of 8-mer” value is -0.134 ± 0.016.

As for TCCGTGAA, the “PBM E-score of 8-mer” value was 0.16 ± 0.012.

For the sequence ATTAACAC, the “PBM E-score of 8-mer” value is 0.45 ± 0.015.

Take AAGTGCTC: the “PBM E-score of 8-mer” value amounted to 0.118 ± 0.051.

Take CGCACCAG: the “PBM E-score of 8-mer” value was 0.242 ± 0.0071.

With ACCTGTAA, the “PBM E-score of 8-mer” value was determined as 0.154 ± 0.021.

In the case of ATCAGGTC, the “PBM E-score of 8-mer” value came to -0.171 ± 0.075.

For ATAGATGA, the “PBM E-score of 8-mer” value came to -0.0521 ± 0.016.

Turning to CGGTGTCC, the “PBM E-score of 8-mer” value amounted to -0.0339 ± 0.0071.

In the case of GGTTAGCA, the “PBM E-score of 8-mer” value stood at 0.257 ± 0.034.

Take GGACAACA: the “PBM E-score of 8-mer” value came out at 0.0909 ± 0.012.

CCACACCA: the “PBM E-score of 8-mer” value was 0.314 ± 0.057.

Turning to GGCGAACC, the “PBM E-score of 8-mer” value came out at -0.141 ± 0.05.

For AAGCGCGA, the “PBM E-score of 8-mer” value was found to be 0.369 ± 0.007.

Take AGATCTTC: the “PBM E-score of 8-mer” value amounted to 0.0938 ± 0.043.

With GGAGACAC, the “PBM E-score of 8-mer” value was determined as 0.193 ± 0.045.

For the sequence GTGTCAGA, the “PBM E-score of 8-mer” value stood at 0.387 ± 0.023.

Take ACACCCTA: the “PBM E-score of 8-mer” value is 0.371 ± 0.01.

CAGGTCAA: the “PBM E-score of 8-mer” value turned out to be -0.18 ± 0.073.

For the sequence CTTGACAA, the “PBM E-score of 8-mer” value was determined as 0.323 ± 0.011.

With CCGTGTGC, the “PBM E-score of 8-mer” value worked out at 0.0129 ± 0.03.

Turning to ATCACCAC, the “PBM E-score of 8-mer” value stood at 0.113 ± 0.004.

For TCATTACA, the “PBM E-score of 8-mer” value was -0.0133 ± 0.029.

With AAGTGTCC, the “PBM E-score of 8-mer” value was 0.2466 ± 0.0019.

As for AGCTGTCA, the “PBM E-score of 8-mer” value is 0.382 ± 0.022.

Turning to AAGGTGGC, the “PBM E-score of 8-mer” value was 0.372 ± 0.0085.

As to AGCGAGTC, the “PBM E-score of 8-mer” value is 0.0305 ± 0.044.

Turning to CTTCACCC, the “PBM E-score of 8-mer” value is 0.123 ± 0.04.

CCAGAAGC: the “PBM E-score of 8-mer” value stood at -0.0847 ± 0.077.

For the origin of these results see the supplement of paper PMC4166925.
